# Reference: PubChem BioAssay (Tox21)
# Where “and” joins values, the source holds several entries; their conditions need not be identical. Identical values can stand only once. Inconclusive results are not listed. A call without a number means that no potency is given here. A structure can be active in one record and inactive in another. Calls of active or inactive are those of the source. Calls come from the whole dose curve.
# Test: qHTS assay to identify small molecule agonists of the progesterone receptor (PR) signaling pathway - cell viability counter screen (AID 1346799); note: nearly all actives have a fitted effect of over 45% in size
# Conditions: PR-UAS-bla HEK293T viability, CellTiter-Glo luminescence, 16 h; series mostly up to 92.4 µM; activity change, negative = cytotoxicity: at the top concentration
# Excerpt: National Center for Advancing Translational Sciences [NCATS]
# NIH Chemical Genomics Center [NCGC]
# U.S. Environmental Protection Agency [EPA]
# National Institutes of Environmental Health Sciences [NIEHS]
# National Toxicology Program [NTP]
# U.S. Food and Drug Administration [FDA]
# Progesterone receptor (PR), a nuclear hormone receptor, plays an important role in development, metabolic homeostasis and reproduction. It is activated by the steroid hormone progesterone. Endocrine disrupting chemicals (EDCs) and their interactions with steroid hormone receptors like PR causes disruption of normal endocrine function. To identify the compounds that stimulate PR signaling, a PR-UAS-bla GripTite cell line i.e. PR-UAS-bla HEK293T (Invitrogen, Carlsbad, CA, USA) containing a beta-lactamase reporter gene under the control of an UAS response element was used to screen Tox21 10K compound library. The cytotoxicity of the Tox21 compound library against the PR-bla cell line was tested in parallel by measuring the cell viability using CellTiter-Glo assay in the same wells.
# Tox21 Assay Protocol Summary:
# PR-UAS-bla HEK293T cells were dispensed at 3,000 cells/5 uL of assay medium containing 2% charcoal stripped FBS per well into black wall/clear-bottom 1536-well plates using a Multidrop Combi (ThermoFisher Scientific, Waltham, MA) dispenser. After the assay plates were incubated at a 37C and 5% CO2 for 6 hr, 23 nL of compounds dissolved in DMSO, positive controls or DMSO only was transferred to the assay plate by a Pintool station (Kalypsys, San Diego, CA). The plates were incubated at 37C and 5% CO2 for 16 hr. Then 1 uL of LiveBLAzer B/G FRET substrate was added using a Flying Reagent Dispenser (FRD, Aurora Discovery, San Diego, CA), the plates were incubated at room temperature for 2 hours, and fluorescence intensity was measured by an Envision plate reader (PerkinElmer, Shelton, CT). For cell viability readout that measures cytotoxicity, 4 uL/well of CellTiter-Glo reagent was added into the assay plates using a FRD. After 30 min incubation at room temperature, the luminescence intensity in the plates was measured using a ViewLux (PerkinElmer) plate reader.
# Potency is the fitted concentration of half-maximal effect.
SMILES,Potency,"activity change, negative = cytotoxicity"
CCCC[N+]1(C)CCCC1,inactive,–
OCCOc1ccccc1,inactive,–
CCOP(=S)(OCC)Oc1ccc2c(C)c(Cl)c(=O)oc2c1,–,1.33% [at 42.5 µM] (inactive)
CCn1cc[n+](C)c1C,inactive,–
CCC(=O)C(CC(C)N(C)C)(c1ccccc1)c1ccccc1 (stereo not given),43.5 µM (active),–
O=C(O)c1nc(Cl)ccc1Cl,inactive,–
C[C@]12CCC(=O)C=C1CC[C@@H]1[C@@H]2CC[C@]2(C)C(=O)CC[C@@H]12,inactive and 61.1 µM (active),–
Oc1cccc2cccnc12,770 nM (active) and inactive,–
CCCCCCCCCCCCCCCCn1cc[n+](C)c1,inactive and 61.7 µM (active) and 30.7 µM (active),–
Nc1ccccc1,inactive,–
CCCCCC[n+]1ccccc1,–,0.597% (inactive)
COc1ccc(N)cc1,inactive,–
CCCC[n+]1cccc(C)c1,inactive,–
CC[N+]1(C)CCCC1,inactive,–
CCCCCCCCCCCCOS(=O)(=O)O,inactive and 27.3 µM (active),–
Nc1ccc(-c2ccc(N)cc2)cc1,inactive,–
O=C(O)CC(O)(CC(=O)O)C(=O)O,inactive,–
C[N+](C)(C)Cc1ccccc1,inactive,–
CCCCn1cc[n+](C)c1C,inactive,–
CC(=O)O,inactive,–

SMILES,Potency,"activity change, negative = cytotoxicity"
O=c1nc(O)n(Cl)c(=O)n1Cl,inactive,–
CCCC[n+]1ccccc1C,inactive,–
C1CCC(NC2CCCCC2)CC1,inactive,–
O=C(O)c1ccccc1O,inactive,–
COc1ccccc1N,inactive,–
CCCCCCn1cc[n+](C)c1,–,12.8% (inactive)
CCC[N+]1(C)CCCCC1,inactive,–
CCCC[N+]1(C)CCCCC1,inactive,–
CC(=O)[O][Hg][c]1ccccc1,5.4 µM (active) and 5.45 µM (active) and 5.96 µM (active),–
O=c1[nH]c(=O)n(Cl)c(=O)n1Cl,inactive,–
CNC,inactive,–
CC[n+]1ccccc1,inactive and 48.2 µM (active),–
CCCn1cc[n+](C)c1,inactive,–
O=C(O)COc1ccc(Cl)cc1Cl,inactive,–
COP(=O)(OC)OC=C(Cl)Cl,inactive,–
C=CCOC(Cn1ccnc1)c1ccc(Cl)cc1Cl (stereo not given),27.4 µM (active) and 21.7 µM (active) and 18.8 µM (active),–
O=C(O)C(Cl)Cl,inactive,–
CCC[N+]1(C)CCCC1,inactive,–
COCC(=O)N(c1c(C)cccc1C)C(C)C(=O)OC (stereo not given),inactive,–
O=[N+]([O-])c1ccccc1O,inactive,–
